# LDHA block = blocks human lactate dehydrogenase A; P00338; purified LDHA, NADH/diaphorase-resazurin fluorescence; active compounds read low; activity change, % (values are at about 110 or 230 µM); 480,000 compounds, 0.15% hits; in the data active means activity change below about -30%; inconclusive means mostly about -25% to -30%;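 further: plate controls were DMSO wells for no effect and wells without enzyme for full effect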
#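 Human LDH5 (2 nM) was incubated with 0.06 mM NADH and 0.2 mM pyruvate for 5 min at room temperature in Tris pH 7.4. Remaining NADH was coupled through diaphorase/resazurin, and resorufin fluorescence was read at 0 and 20 min.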
# ClpP mod = qHTS Assay for Activators of ClpP. ATP-dependent Clp protease proteolytic subunit (Bacillus subtilis (strain 168)), P80244. purified B. subtilis ClpP, FRET peptide cleavage, 20 min. Potency, µM (doses to about 57.5 µM), for the others: at the highest dose activity change, negative = active. 340,000 compounds, 1.9% hits; active means well fitted falling curve with a large enough effect; inconclusive means small, poorly fitted or top-dose-only effect; inactive means no such curve, though single readings can be large or run the other way; further: potency means the concentration at half of the fitted maximal effect; the source files actives as falling curves though it sought activators and does not explain the sign; nearly all actives have a fitted effect of over 65% in size
# Target sequence (P80244 whole entry, looked up): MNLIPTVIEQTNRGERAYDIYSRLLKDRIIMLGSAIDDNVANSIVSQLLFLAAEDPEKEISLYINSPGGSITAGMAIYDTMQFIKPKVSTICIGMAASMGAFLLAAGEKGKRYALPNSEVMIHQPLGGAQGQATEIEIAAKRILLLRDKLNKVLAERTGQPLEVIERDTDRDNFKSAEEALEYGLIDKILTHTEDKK
#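 Buffer: 100 mM Tris/HCl pH8, 100 mM KCl, 0.05% low protease BSA, 2.5% glycerol, 0.01% Tween-20. ClpP 10 microg/mL final; 20 min RT; delta FRET normalized to ADEP and DMSO controls.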
# KCNH2 3.1 block = KCNH2 3.1 (human) potassium channel inhibition | U2OS KCNH2 3.1, thallium flux FluxOr; active compounds read low | 340,000 compounds, 0.95% hits | activity change, % (tested at about 1.8 µM);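 active means maximum activity change below -70%; inconclusive means maximum activity change from -70% to -50%; inactive means maximum activity change above -50%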;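 further: thallium influx rate constant from kinetic fluorescence after stimulation buffer; on the % scale 0 is the no-effect control and ±100 the full control effect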
#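 Steps: virus added to U2OS suspension (4 h, RT, dark); medium with 10% FBS added, cells plated, 37 C overnight; FluxOr/Red40 loading buffer 45 min RT; stimulation buffer, 2 min kinetic read; rate constant normalized.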
# Chronic BCR inh = blocks chronic active B-cell receptor signaling; ABC-DLBCL IkBa-CBG/CBR reporter, luminescence ratio, 4 h; Potency, µM (highest dose often 46.1 µM), inactives show at the highest dose activity change, negative = inhibition, usual class: inhibitors; 340,000 compounds, 0.05% hits; AID 493014; active means well fitted inhibition curve with a large enough effect in the signal ratio, with a control signal flat, not every such curve was filed as active; inconclusive means small, poorly fitted or top-dose-only effect, or effect the other way, or a change in a side signal; the % refers to the signal ratio;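 further: potency means the concentration at half of the fitted maximal effect; plate controls were basal doxycycline-induced cells for no effect and cells given 10 µM MG132 for full effect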
#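 Concentration-response series (up to 46 uM) were applied to TMD8 dual-reporter cells for 4 h at 37C with doxycycline. Green/red ratio, after filter-overlap correction, defined %Activity; red signal alone was normalised to basal cells and zero luminescence.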
# KCNH2 WT inh = blocks the wildtype human KCNH2 potassium channel | Q12809 | U2OS, BacMam KCNH2, thallium flux FluxOr; active compounds read low | activity change, % at 1.84 µM | 340,000 compounds, 0.37% hits | AID 720551;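 active means maximum activity change below -70%; inconclusive means maximum activity change between -70% and -50%; inactive means maximum activity change above -50%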; further: on the % scale 0 is the no-effect control and ±100 the full control effect
#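 U2OS cells transduced with wild-type KCNH2 virus are loaded with FluxOr dye for 45 min, and thallium flux is measured in kinetic reads before and after stimulation buffer. Rate constants are normalized to DMSO controls.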
# 12-LOX inh = blocks human arachidonate 12S-lipoxygenase | Potency, µM (top dose mostly 108 µM), for the others: at the highest dose activity change, negative = inhibition, actives largely listed as inhibitors | 580,000 compounds, 1.1% hits | purified 12hLO, xylenol orange hydroperoxide absorbance | P18054 | AID 1671190; active means well fitted inhibition curve with a large enough effect; inconclusive means small, poorly fitted or top-dose-only effect, or another doubt; inactive means no such curve, though single readings can be large or run the other way; further: potency means the concentration at half of the fitted maximal effect; on the % scale 0 is the no-effect control and ±100 the full control effect
#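 Purified human 12hLO (150 nM final) in 25 mM Hepes, 0.01% Triton X-100, pH 7.0 was preincubated 15 min at room temperature with compound. Then 40 uM arachidonic acid was added, 30 min. Hydroperoxide was read by Fe-XO absorbance ratio 573/405 nm.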
# * marks the source's active call; other numbers are inactive results; ? = inconclusive; / = no result shown; ! = repeats disagree; [ ] = another dose, or the depositor's remark. Most compounds without a hit are left out; they make up all but 3% or so of the library.
SMILES,LDHA block,ClpP mod,KCNH2 3.1 block,Chronic BCR inh,KCNH2 WT inh,12-LOX inh
CCOc1ccccc1OCCN1CCC(Cc2ccccc2)CC1,-20,-1%,?,-8%,5,-23%
CC(C)(C)OC(=O)N1CCCC(n2c(=O)[nH]c3cccnc32)C1 (centres undefined),/,/,/,/,/,38%[176 µM]
CCCCCCC1C(C#N)=C(N)OC2=C1C(=O)CCC2 (centres undefined),-10,-2%,9,11%,5,32µM*
CSc1nnc(-c2sc3cc(C(F)(F)F)cnc3c2-c2ccccc2)n1C,5,32µM*,1,?,-1,0%
CC(C)CNC(=O)c1cc2cn(C3CC3)cc2s1,/,/,/,/,/,13%
CCOC(=O)COc1ccccc1/C=N\NC(=O)c1cc2c(ccc3ccccc32)o1,-4,28µM*,/,?,8,-4%
O=C(O)C(Sc1ncccn1)c1ccccc1 (centres undefined),-2,/,/,/,/,?
O=C(c1nc(-c2cccc(C(F)(F)F)c2)c2cnccn12)N1CCCC1,/,/,/,/,/,34%
CC(C)C[C@@H](NC(=O)Nc1cccc(Cl)c1)C(=O)O,-10,/,/,/,/,?
COc1c(C)cc(S(=O)(=O)N2CCOCC2)c(C)c1C,-5,0%,-172*,-3%,-4,8%
CN1CCc2nc3sc(C(=O)c4ccc(Cl)cc4)c(N)c3cc2C1,14,/,/,/,/,35µM*
CSc1ccccc1C(=O)Nc1c(C)cccc1C(C)C,2,/,/,/,/,?
COc1ccc(-c2sc3ccc(N4CCOCC4)cc3c2-c2ccc(OC)c(F)c2)cc1,-2,-17%,-87*,0%,-13,?
CC(C)=CCc1c(O)ccc2c1OC(c1ccc(O)c(O)c1)CC2=O (centres undefined),11,-28%,3,11%,4,28µM*
Cc1ccc2nc(C)c(C(=O)N/N=C/c3cccs3)cc2c1,-5,-1%,-149*,-1%,-2,-5%
Cc1cccc(C(=O)N2CCN(Cc3ccc4c(c3)OCO4)CC2)c1,4,-2%,29,-9%,10,13%
CCOC(=O)C1=C(C)C(c2cccc(Oc3ccccc3)c2)NC(=S)N1 (centres undefined),3,/,7,?,-2,40µM*
CCOC(=O)Cc1c(C)nc2c(C#N)c[nH]n2c1=O,7,?,10,-8%,25,10%
Cc1ccc(-c2nc3cc(NC(=O)c4cc(Br)ccc4Cl)ccc3o2)cc1,-3,?,/,/,/,40µM*
CN1CCN(Cc2ccc(Sc3ccc(Cl)cc3)c([N+](=O)[O-])c2)CC1,-4,-23%,-90*,10%,-96*,?
Cc1cnc(C(=O)NC2C[C@H]3CC[C@@H](C2)N3C(=O)c2cccc(F)c2)cn1 (some centres undefined),/,/,/,/,/,28%
COc1c(C)cnc(CN2CCN(C(C(=O)O)c3c[nH]c4ccc(Br)cc34)CC2)c1C (centres undefined),2,/,/,/,/,13%
CCNC(=S)NN=C1CCC(C(C)(C)C)CC1 (centres undefined),0,28µM*,7,?,1,0%
CN1C[C@H](NC(=O)C2CCOCC2)CCC[C@@H](C(=O)NC2CC2)CC1=O,/,/,/,/,/,42%[176 µM]
Cc1cccc(C)c1-n1nnnc1SCC(=O)c1ccc(Br)s1,-1,/,/,/,/,-28%
SMILES,LDHA block,ClpP mod,KCNH2 3.1 block,Chronic BCR inh,KCNH2 WT inh,12-LOX inh
COc1ccc(/C=N/NC(=O)c2nc(Cl)c(Cl)c(N)c2Cl)cc1COc1ccc(F)cc1F,-3,7.9µM*,-22,0%,-16,0%
O=C(c1c(O)cc(O)cc1O)C1c2c(cc(O)c3c2O[C@H](c2ccc(O)cc2)[C@@H](O)C3)OC1c1ccc(O)cc1 (some centres undefined),-1,1%,-16,-4%,-5,25µM*
N=c1c(C(=O)NC2CCCC2)cc2c(=O)n3ccccc3nc2n1C1CCCC1,0,3.2µM*,-47,2%,?,-3%
COc1ccc2[nH]c(C(=O)NCCN3CCCCC3)cc2c1,6,/,16,13%,14,/
COc1ccc(NC(=O)CSc2nc(=O)n(CCN3CCOCC3)c3c2CCC3)c(OC)c1,-2,-1%,-3,?,-5,1%
Cc1ccc(-n2c(=O)c3sccc3n(Cc3cc(=O)n4ccccc4n3)c2=O)cc1F,/,/,/,6%,/,-1%
CCOc1ccc(/C=C/c2nc3ccccc3n2S(=O)(=O)c2cccc(Cl)c2)cc1,-5,4%,/,/,/,-3%
COc1ccc(CCN(C)C2CCCN(c3ncccc3C#N)C2)cc1OC (centres undefined),/,/,/,/,/,-6%
Cc1cc2c(c(=O)n1CCN(C)C)C(c1ccncc1)C(C#N)=C(N)O2 (centres undefined),-2,2.5µM*,9,?,21,-8%
CC(=O)Nc1ccc(-c2cn3cc(C)ccc3n2)cc1,-3,?,6,4%,1,-1%

# Screening data as filed in PubChem BioAssay.
